Results on 42 molecules are retold here after PubChem BioAssay AID624256 (NMMLSC, 2012).

Among all 360,000 compounds or so, about 3,700 (1%) were called active. Not shown: some 2% with an inconclusive outcome.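 How the source made its calls: active means normalized GFP-positive differentiation at or above the plate's own cutoff, the solvent-only control mean plus 3 SD; inconclusive means no clear call, values can overlap the other calls; inactive means the rest.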 The entries come from a sample that favours actives as a whole. Where a SMILES comes first, the peptide text is derived from it. The star is where a group is joined. OPac = O=C(CO*)c1ccccc1; Bz = O=C(c1ccccc1)*

The assay is described as follows: HoxA9-arrested leukemia cell differentiation promoters – flow cytometry, MLPCN library, primary screen (AID 624256).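 On GFP+ MAC1+ double positive: cells exposed to compound for four days before flow analysis.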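 On normalized GFP-positive differentiation: cells exposed to compound for four days before flow analysis; 0% = DMSO wells and 100% = fulvestrant positive control at 5 µM.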 Particulars: ER-HoxA9 myeloid progenitors, lysozyme-GFP differentiation, at 10 µM; GFP+ MAC1+ double positive: measured here: differentiation confirmed by MAC1 staining, stronger effect = higher value; normalized GFP-positive differentiation: stronger effect = higher value.
With `CCOP(=O)(OCC)C(Cc1ccccc1)N=C(c1ccccc1)c1ccccc1` (centres undefined), the GFP+ MAC1+ double positive came out at 1% and the result was inactive.
In the same order, the values of `COc1ccc(NC(=O)Nc2ccc3c(c2)C(=O)N([C@H](C)CO)C[C@H](C)[C@@H](CN(C)C(=O)Nc2ccc4c(c2)OCO4)O3)cc1` are 2.5% and “inactive”.
For the molecule `COc1cccc(NC(=S)C(C#N)=C2N(C)c3ccccc3N2C)c1`, the GFP+ MAC1+ double positive came to 0.3% and the molecule was called inactive.
In the case of `CSc1ncccc1C(=O)NCc1ccccc1Cl`, the GFP+ MAC1+ double positive is 0.9% and the molecule was called inactive.
`Cc1cc2nc(C)n(CCCNC(=O)Nc3ccccc3)c2cc1C`: the GFP+ MAC1+ double positive amounted to 1.2% and the normalized GFP-positive differentiation was 33% (active).
For `COc1cc(N=Cc2c(O)[nH]c3ccccc23)cc(OC)c1OC`, the GFP+ MAC1+ double positive amounted to 16.7% and the normalized GFP-positive differentiation was 15.8% (active).
As to `O=S1(=O)CC(N2CCN(CCO)CC2)CN1Cc1cn(Cc2ccc(Cl)cc2)nn1` (centres undefined), the GFP+ MAC1+ double positive was determined as 1.6% and the molecule was classed as inactive.
For `O=C(NC1CCCCC1)n1c(=O)oc2cc(S(=O)(=O)N3CCCCC3)ccc21`, the GFP+ MAC1+ double positive was found to be 8.3% and the result was inactive.
As to `Cc1ccc(Nc2nnc(SC(C)C(=O)NC3CC3)s2)cc1` (centres undefined), the GFP+ MAC1+ double positive is 0.7% and the outcome was inactive.
On to `CC(C)OC(=O)C(C#N)c1nc2ccccc2nc1N1CCN(Cc2ccccc2)CC1` (centres undefined), for which the GFP+ MAC1+ double positive was determined as 0.7% and the normalized GFP-positive differentiation is 12.1% (active).
Regarding `COc1ccc(/C=C(\C#N)C(=O)NCCCn2ccnc2)cc1`, the GFP+ MAC1+ double positive turned out to be 0.1% and the molecule was classed as inactive.
The like results for `Cc1ccc2nc(NC(=O)C3CSC4(C)CCC(=O)N34)sc2c1` (centres undefined) were, in that order, 1.7% and “inactive”.
With `CSCCC(c1nnnn1Cc1ccccc1)N1CCN(C/C=C/c2ccccc2)CC1` (centres undefined), the GFP+ MAC1+ double positive is 1.1% and the outcome was inactive.
As for `Cc1cccc(C)c1-n1nnnc1C(CCc1ccccc1)N1CCN(C/C=C/c2ccccc2)CC1` (centres undefined), the GFP+ MAC1+ double positive amounted to 1.8% and the molecule was called inactive.
On to `O=C1CCCCN1CCCC(=O)N1CCCC(Nc2ccc(F)cc2)C1` (centres undefined), for which the GFP+ MAC1+ double positive came out at 45% and the normalized GFP-positive differentiation was 233% (active).
Take `CN1C(=O)c2cccc3c(N)ccc(c23)C1=O`: the GFP+ MAC1+ double positive is 1.9% and the normalized GFP-positive differentiation is 96.2% (active).
For the molecule `Oc1cccc2cc(-c3ccncc3)cnc12`, the GFP+ MAC1+ double positive worked out at 0.7% and the molecule was classed as inactive.
As to `O=C(CCC(=O)c1ccccc1)NCc1cccc(C(F)(F)F)c1`, the GFP+ MAC1+ double positive is 0.7% and the call was inactive.
As to `CCCCn1c(N)c(N(CC)C(=O)c2ccc(N(C)S(=O)(=O)c3ccc(C)cc3)cc2)c(=O)[nH]c1=O`, the GFP+ MAC1+ double positive came to 1.1% and the molecule was called inactive.
Regarding `CC(=O)N(CCCN(C)C)c1nc2ccc(C)cc2s1`, the GFP+ MAC1+ double positive is 0.6% and the normalized GFP-positive differentiation is 33.5% (active).
For `OC(c1nc2ccc(F)cc2[nH]1)C(O)c1nc2ccc(F)cc2[nH]1` (centres undefined), the GFP+ MAC1+ double positive came out at 0.4% and the outcome was inactive.
As for `COc1ccc(CNC(=O)C2(CC3CC(c4ccccc4)=NO3)CCN(C(=O)c3cccc(O)c3)CC2)cc1` (centres undefined), the GFP+ MAC1+ double positive is 1.8% and the molecule was called inactive.
`Cc1ccc(NC(=O)c2ccc(S(=O)(=O)NCC3CCCO3)cc2)cc1C` (centres undefined): the GFP+ MAC1+ double positive came to 0.8% and the molecule was called inactive.
In the same order, the values of `NCCCNC(=S)NCCCN(Cc1ccc(Cl)cc1)c1ccc(Br)cn1` are 0.9% and “inactive”.
For the molecule `O=C(CN1CCN(c2ccc(Cl)cc2)CC1)c1ccccc1`, the GFP+ MAC1+ double positive was determined as 0.3% and the call was inactive.
The like results for `c1ccc(COc2nsnc2N2CCOCC2)cc1` were, in that order, 2.7% and “inactive”.
Take `Cc1cc2c(cc1C)N1C(=O)c3cc4ccccc4cc3NC(=O)C1C(=O)N2` (centres undefined): the GFP+ MAC1+ double positive is 1.5% and the molecule was called inactive.
In the same order, the values of `O=C(CNC(=O)c1ccccc1)NCC(=O)OCC(=O)c1ccccc1` (Bz-Gly-Gly-OPac) are 0.2% and “inactive”.
On to `O=S(=O)(Nc1cc(Cl)ccc1N1CCOCC1)c1ccccc1Cl`, for which the GFP+ MAC1+ double positive stood at 0.3% and the outcome was inactive.
Regarding `COc1ccc(-c2csc3ncnc(N4CCN(S(=O)(=O)c5ccccc5C#N)CC4)c23)cc1`, the GFP+ MAC1+ double positive was 1.7% and the outcome was inactive.
As for `O=C(Cc1ccc(Cl)cc1)c1ccccc1`, the GFP+ MAC1+ double positive was determined as 0.7% and the molecule was classed as inactive.
`CC(C)(C)N1C(=O)c2c(C(=O)OCc3ccccc3)[nH]c(-c3ccccc3)c2C1=O`: the GFP+ MAC1+ double positive stood at 1.4% and the result was inactive.
As for `O=C(Cn1cc(-c2nnnn2-c2ccc(Cl)cc2)c(=O)c2ccccc21)c1ccccc1`, the GFP+ MAC1+ double positive came to 7.2% and the normalized GFP-positive differentiation is 37.5% (active).
As for `CC1=C(C(=O)N(C(C)C)C(C)C)CC(CC(=O)NCCCCc2ccccc2)C(=O)N1CCC1=CCCCC1` (centres undefined), the GFP+ MAC1+ double positive stood at 1% and the molecule was called inactive.
Regarding `CCCCOCCCNC(=O)C[C@@H]1C[C@@]2(C(=O)OC)CCCCC=C2N(CCC2=CCCCC2)C1=O`, the GFP+ MAC1+ double positive was 1.3% and the result was inactive.
In the case of `N#CCCN(C(=O)COC(=O)c1ccc2c(c1)OCCO2)c1ccccc1`, the GFP+ MAC1+ double positive came to 0.7% and the call was inactive.
With `O=C(CSc1cccc[n+]1[O-])c1ccc(Cl)cc1`, the GFP+ MAC1+ double positive stood at 0.4% and the molecule was called inactive.
For the molecule `CN(C)c1nccc(NCc2ccccc2)c1C#N`, the GFP+ MAC1+ double positive was determined as 0.2% and the result was inactive.
On to `CC(OC(=O)CCc1nc(=O)c2ccccc2n1C)C(=O)NCc1ccc2c(c1)OCO2` (centres undefined), for which the GFP+ MAC1+ double positive came to 0.9% and the molecule was called inactive.
`O=C(O)COc1nsnc1N1CCOCC1`: the GFP+ MAC1+ double positive was 0% and the result was inactive.
In the case of `O=C(O)c1ccc(N/N=C/c2cn(-c3ccccc3)nc2-c2cccs2)cc1`, the GFP+ MAC1+ double positive worked out at 0.5% and the normalized GFP-positive differentiation was 10.8% (active).
On to `CC(C)(C)NC(=O)NC(=O)COC(=O)CCC1CCCCC1`, for which the GFP+ MAC1+ double positive came to 0.5% and the outcome was inactive.
